Sampled rows, rich in hits. Any-hit rate of the full collection: about 12%.
BAZ2B block: inhibitors of human BAZ2B bromodomain; AID 504333; Q9UIF8; AlphaScreen BAZ2B-H3K14Ac peptide displacement; 4.4% of 360,000 active; Potency, µM (series often up to 114 µM), without a hit: top-dose activity change, negative = inhibition, most hits filed as inhibitors; note: potency is the fitted concentration of half-maximal effect; % is set by controls: 0 for no effect and ±100 for the full control effect; nearly all actives have a fitted effect of over 60% in size
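BAZ2B 50 nM plus b-H3(5-23)K14Ac 50 nM, PBS pH 7.4/0.01% Tween-20, 30 min RT; compound added (max 110 uM), 30 min RT; streptavidin donor/Ni-chelate acceptor beads 10 ug/mL final, 20 min dark; AlphaScreen read.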
PLK1 PBD block: blocks phosphopeptide binding to human PLK1 polo-box domain; P53350; 2.8% of 360,000 active; Plk1 PBD binding of FITC phosphopeptide, fluorescence polarization; Potency, µM, for the others: max response, negative = inhibition, usual class: inhibitors; note: potency is the fitted concentration of half-maximal effect; series mostly up to about 57 µM; % is set by controls: 0 for no effect and ±100 for the full control effect; nearly all actives have a fitted effect of over 65% in size
HP1b chromo inh: blocks HP1-beta chromodomain binding to methylated histone tails | AlphaScreen HP1-beta / biotin-H3K9me3 peptide binding | Potency, µM (top dose mostly 114 µM), inactives show at the highest dose activity change, negative = inhibition, actives largely listed as inhibitors | 0.56% of 390,000 active | AID 540317; note: potency is the fitted concentration of half-maximal effect; nearly all actives have a fitted effect of over 70% in size
Target sequence (P83916 whole entry, looked up): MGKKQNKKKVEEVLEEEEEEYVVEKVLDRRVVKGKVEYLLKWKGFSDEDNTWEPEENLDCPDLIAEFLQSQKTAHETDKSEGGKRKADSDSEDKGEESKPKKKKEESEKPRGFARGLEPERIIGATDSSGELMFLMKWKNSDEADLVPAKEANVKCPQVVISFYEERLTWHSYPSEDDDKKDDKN
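Compound inhibition of the preformed complex between 50 nM HP1-beta and 50 nM biotinylated H3K9me3 peptide was read by AlphaScreen. Buffer was PBS pH 7.4 with 0.01% Tween-20. Incubations ran 30 min at room temperature, with 10 ug/mL donor/acceptor beads.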
G9a block: blocks human histone lysine methyltransferase G9a. G9a H3K9 monomethylation, AlphaScreen, 2 h. Potency, µM (doses to about 102 µM), inactives show at the top dose activity, negative = inhibition, most hits filed as inhibitors. 8.8% of 350,000 active; note: potency is the fitted concentration of half-maximal effect; % is set by controls: 0 for no effect and ±100 for the full control effect; nearly all actives have a fitted effect of over 75% in size
Target sequence (Q96KQ7 913-1193 limits assumed): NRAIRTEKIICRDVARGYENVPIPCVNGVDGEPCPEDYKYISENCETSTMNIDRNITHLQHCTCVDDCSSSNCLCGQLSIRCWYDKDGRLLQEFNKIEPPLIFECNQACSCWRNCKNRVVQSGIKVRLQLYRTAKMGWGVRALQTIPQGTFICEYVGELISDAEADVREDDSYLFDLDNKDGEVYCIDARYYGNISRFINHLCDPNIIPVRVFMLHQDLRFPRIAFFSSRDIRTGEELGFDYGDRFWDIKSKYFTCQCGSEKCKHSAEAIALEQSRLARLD
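Compounds were preincubated with 20 nM G9a for 15 min, after which biotinylated H3K9 peptide (500 nM) and SAM (20 uM) started a 2 h room-temperature reaction. Monomethylated product was quantified by antibody-based AlphaScreen chemiluminescence.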
JMJD2A Tudor inh: blocks the human JMJD2A Tudor domain; AlphaScreen JMJD2A-Tudor / H3K4me3 peptide binding; O75164; 4.4% of 390,000 active; Potency, µM (highest dose often 114 µM), for the others: at the highest dose activity change, negative = inhibition, most hits filed as inhibitors; note: potency is the fitted concentration of half-maximal effect; % is set by controls: 0 for no effect and ±100 for the full control effect; nearly all actives have a fitted effect of over 50% in size
PI5P4K alpha inh: PI5P4K alpha (human) kinase inhibition; 1.2% of 330,000 active; PI5P4Kalpha enzyme, ADP-Glo luminescence, 60 min; active compounds read low; AID 652105; P48426; max response, %; active = max response of -50% or lower; inconclusive = between -30% and -50%; inactive = -30% or higher; note: value at the top dose of about 77 µM; % is set by controls: 0 for no effect and ±100 for the full control effect
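Reactions run in 0.038 M HEPES pH 7.4, 0.28 mM EGTA, 0.1% CHAPS and 5% DMSO, with PI5P4Kalpha, substrate, compound and 5 microM ATP final, one hour at room temperature. Readout is ADP-Glo luminescence.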
The depositor's hits bear a star; ? = inconclusive; . = no result shown; [ ] = another dose, or the depositor's remark. Unless noted, calls come from the whole dose curve; as a rule, active = well fitted curve in the direction sought with a large enough effect; inconclusive = small, poorly fitted or top-dose-only effect, or another doubt; inactive = no such curve, though single readings can be large; an effect the other way counts as inactive or inconclusive.

SMILES	BAZ2B block	PLK1 PBD block	HP1b chromo inh	G9a block	JMJD2A Tudor inh	PI5P4K alpha inh
Cc1ccc(CCNc2nc3c(S(=O)(=O)c4ccc(C)cc4)nnn3c3ccsc23)cc1	-13%	.	24%	-4%[59 µM]	-4%	.
O=C(c1cc(-c2ccco2)nn1-c1cccc(Cl)c1)N1CCCCC1	?	27µM*	?	3.2µM*	25µM*	-82*
CCCc1ccc(C(=O)O/N=C(\N)c2ccccn2)cc1	4%	-3%	24%	14%	-7%	-65*
Cn1c(=O)oc2cc(S(=O)(=O)NC(Cc3ccccc3)C(=O)Nc3ccc(F)cc3)ccc21 (centres undefined)	-20%	.	19%	2%[59 µM]	-12%	.
Cc1cccc(CC(=O)Nc2ccc(C(=O)N3CCOCC3)cc2)c1	-4%	-8%	9%	18%	-11%	0
CCCCN(CCCNC(=O)c1cc(Nc2ccc(OC)cc2)nc2ccccc12)Cc1ccccc1	.	.	6%	4%[59 µM]	-18%	.
Cc1ccccc1CCNC(=O)C1CCN(S(=O)(=O)c2ccc3c(ccn3C)c2)CC1	0%	.	26%[57 µM]	0%[59 µM]	-1%	.
COc1ccc(CC(=O)NC2CC(=O)N(c3cccc(F)c3)C2)cc1 (centres undefined)	2%	.	17%	6%[59 µM]	-12%	.
Cc1cc(C)c(NC(=O)CN(C)C(=O)CCN2C(=O)C3CCCCC3C2=O)c(C)c1 (centres undefined)	.	-14%	.	.	.	-14
CCc1ccc(NC(=O)c2cnn3c(C)cc(C)nc23)cc1	.	.	.	.	-9%	.
O=C(Nc1ccc(Br)cc1)C1C2C=CC3(O2)C1C(=O)N(CCN1CCCCC1)C3C(=O)NC1CCCCC1 (centres undefined)	-16%	-9%	2%	50µM*	-18%	6
COc1ccc(N2C(=O)/C(=C3/C=CC=CN3C)SC2=S)cc1	-37%	-22%	-24%	45µM*	-30%	1
O=C(CSc1ncn[nH]1)N1N=C2/C(=C\c3ccco3)CCCC2C1c1ccco1 (centres undefined)	.	-5%	-7%	.	-32%	2
O=C1ON=C(c2ccc(Cl)c([N+](=O)[O-])c2)/C1=C/c1cccc([N+](=O)[O-])c1O	6%	-4%	7%	?	20µM*	-6
CC1(C(=O)NS(C)(=O)=O)CCN1C(=O)Cc1ccc(-c2ccccc2)cc1 (centres undefined)	.	-1%	.	.	.	1
Cc1cccc(C(C)(C)C)c1OCCn1ccnc1	79µM*	-7%	50µM*	18µM*	1.3µM*	3
CCN(CC)S(=O)(=O)c1cccc(C(=O)N/N=C(\C)c2ccc(O)cc2O)c1	8.9µM*	120%	30%	28%	?	-15
O=C(Nc1ccccc1-c1ccccc1)c1ccccc1	4%	2%	40%	.	21%	2
COc1ccccc1CNC(=O)CCc1nnc2ccc(NCCCN3CCCC3=O)nn12	-4%[57.1 µM]	21µM*	19%	28%	-27%	1
Cc1ccc(C(=O)CSc2cc(C)nc(SCC(=O)c3ccccc3)n2)cc1	-4%	-2%	56%	33%[12.7 µM]	22%	-5
CCOC(=O)[C@]12Cc3c(cc(OC)c(OC)c3OC)[C@H]1N(C1CCCCC1)C(=O)c1cc(OC)ccc12	.	?	.	.	.	-2
CSc1ccc(CN(C)C(=O)C(c2ccccc2)c2ccccc2)cc1	6%	-5%	41%	83%	-1%	-2
Cc1[nH]c2ccccc2c1/C=N/Nc1nc2ccccc2[nH]1	28µM*	-3%	?	40µM*	45µM*	?
OC(CNCc1ccccc1)Cn1ccc2ccccc21 (centres undefined)	?	-12%	?	?	22µM*	0
Cc1cccc(OCCn2nnc3sc4c(c3c2=O)CCCC4)c1	45%	.	56%	69%[59 µM]	31%	.
COc1ccc(N2CC(C(=O)N[C@@H](C)C(=O)N[C@H](CO)c3ccccc3)CC2=O)cc1 (some centres undefined)	-25%	-5%	32%	5.6µM*	-5%	-2
CC(C)c1ccc(Nc2nc3ccc(C(=O)c4ccccc4)cc3n3cnnc23)cc1	-25%	.	-10%	-16%[59 µM]	-13%	.

Assay outcomes (PubChem)
